In PubChem BioAssay AID1159580 (chemical genetic matrix, 2015):
In all, about 5,500 compounds went through this assay and about 2,000 (36%) were called active. Inconclusive results (about 18%) are left out. Rule as the data show it: active = normalized growth mostly below about 0.91 (no sharp cut-off); inconclusive = no clear call, values can overlap the other calls; inactive = mostly above about 0.92. This is one part of the list.

Assay: chemical genetic growth profiling, strain panel (AID 1159580);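 also: tested at 20 µM; growth read once vehicle control cultures reached saturation at 30 °C; 1 = growth at the plate median or of vehicle wells; lower values mean less growth of the strain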
Conditions: growth OD

Measured: normalized growth

CC(N)C(O)c1ccc(O)c(O)c1 (stereo unspecified)
inactive: S. cerevisiae deletion strains, locus YAL013W, strain DEP1, hits give low values 1 | S. cerevisiae deletion strains, locus YBR021W, strain FUR4, hits give low values 0.982 | S. cerevisiae deletion strains, locus YBR229C, strain ROT2, hits give low values 0.98 | S. cerevisiae deletion strains, locus YCL029C, strain bik1, hits give low values 0.981 | S. cerevisiae deletion strains, locus YDL035C, strain GPR1, hits give low values 0.988 | S. cerevisiae deletion strains, locus YDL074C, strain BRE1, hits give low values 1.02 | S. cerevisiae deletion strains, locus YDL101C, strain DUN1, hits give low values 0.998 | S. cerevisiae deletion strains, locus YDL134C, strain PPH21, hits give low values 1.01 | S. cerevisiae deletion strains, locus YDL185W, strain tfp1, hits give low values 0.977 | S. cerevisiae deletion strains, locus YDL192W, strain arf1, hits give low values 0.973 | S. cerevisiae deletion strains, locus YDR101C, strain arx1, hits give low values 0.992 | S. cerevisiae deletion strains, locus YDR150W, strain NUM1, hits give low values 0.999 | S. cerevisiae deletion strains, locus YDR162C, strain NBP2, hits give low values 1.04 | S. cerevisiae deletion strains, locus YDR318W, strain mcm21, hits give low values 0.979 | S. cerevisiae deletion strains, locus YDR388W, hits give low values 0.98 | S. cerevisiae deletion strains, locus YDR502C, strain sam2, hits give low values 0.999 | S. cerevisiae deletion strains, locus YEL061C, strain CIN8, hits give low values 0.998 | S. cerevisiae deletion strains, locus YER110C, hits give low values 0.97 | S. cerevisiae deletion strains, locus YER155C, strain BEM2, hits give low values 0.994 | S. cerevisiae deletion strains, locus YER167W, strain BCK2, hits give low values 0.98 | S. cerevisiae deletion strains, locus YGL078C, strain dbp3, hits give low values 0.994 | S. cerevisiae deletion strains, locus YGL086W, strain mad1, hits give low values 0.98 | S. cerevisiae deletion strains, locus YGL248W, strain PDE1, hits give low values 0.991 | S. cerevisiae deletion strains, locus YGR078C, strain PAC10, hits give low values 1.02 | S. cerevisiae deletion strains, locus YGR135W, strain pre9, hits give low values 1.01 | S. cerevisiae deletion strains, locus YGR229C, strain SMI1, hits give low values 1.02 | S. cerevisiae deletion strains, locus YGR252W, strain gcn5, hits give low values 0.901 | S. cerevisiae deletion strains, locus YHR030C, strain SLT2, hits give low values 0.99 | S. cerevisiae deletion strains, locus YHR079C, strain IRE1 (second series), hits give low values 0.976 | S. cerevisiae deletion strains, locus YHR094C, strain hxt1, hits give low values 0.988 | S. cerevisiae deletion strains, locus YHR129C, strain ARP1, hits give low values 0.997 | S. cerevisiae deletion strains, locus YHR200W, strain rpn10, hits give low values 0.971 | S. cerevisiae deletion strains, locus YIL066C, strain RNR3, hits give low values 0.986 | S. cerevisiae deletion strains, locus YIL073C, strain SPO22, hits give low values 0.958 | S. cerevisiae deletion strains, locus YIL125W, strain kgd1, hits give low values 0.988 | S. cerevisiae deletion strains, locus YIR030C, strain dcg1, hits give low values 0.993 | S. cerevisiae deletion strains, locus YJL095W, strain BCK1, hits give low values 1.02 | S. cerevisiae deletion strains, locus YJL134W, strain LCB3, hits give low values 0.993 | S. cerevisiae deletion strains, locus YJL168C, strain set2, hits give low values 0.984 | S. cerevisiae deletion strains, locus YJL187C, strain SWE1 (second series), hits give low values 1.01 | S. cerevisiae deletion strains, locus YJR043C, strain POL32, hits give low values 1.01 | S. cerevisiae deletion strains, locus YJR075W, strain HOC1, hits give low values 1.01 | S. cerevisiae deletion strains, locus YKL009W, strain mrt4, hits give low values 0.972 | S. cerevisiae deletion strains, locus YKL068W, hits give low values 0.991 | S. cerevisiae deletion strains, locus YKL085W, strain MDH1 (second series), hits give low values 0.98 | S. cerevisiae deletion strains, locus YKL085W, strain MDH1, hits give low values 0.98 | S. cerevisiae deletion strains, locus YKL190W, strain CNB1, hits give low values 1 | S. cerevisiae deletion strains, locus YKR001C, strain vps1, hits give low values 0.993 | S. cerevisiae deletion strains, locus YLR039C, strain RIC1, hits give low values 1.01 | S. cerevisiae deletion strains, locus YLR058C, strain SHM2, hits give low values 0.989 | S. cerevisiae deletion strains, locus YLR102C, strain apc9, hits give low values 0.989 | S. cerevisiae deletion strains, locus YLR262C, strain YPT6, hits give low values 0.997 | S. cerevisiae deletion strains, locus YLR268W, strain sec22, hits give low values 1.01 | S. cerevisiae deletion strains, locus YLR330W, strain CHS5, hits give low values 0.99 | S. cerevisiae deletion strains, locus YLR342W, strain FKS1 (second series), hits give low values 0.976 | S. cerevisiae deletion strains, locus YLR371W, strain rom2, hits give low values 0.971 | S. cerevisiae deletion strains, locus YLR418C, strain cdc73, hits give low values 1.04 | S. cerevisiae deletion strains, locus YML016C, strain PPZ1, hits give low values 0.991 | S. cerevisiae deletion strains, locus YML032C, strain rad52, hits give low values 0.971 | S. cerevisiae deletion strains, locus YML124C, strain tub3, hits give low values 0.983 | S. cerevisiae deletion strains, locus YMR078C, strain ctf18, hits give low values 0.971 | S. cerevisiae deletion strains, locus YMR223W, strain ubp8, hits give low values 0.968 | S. cerevisiae deletion strains, locus YMR263W, strain SAP30, hits give low values 1.02 | S. cerevisiae deletion strains, locus YMR307W, strain GAS1, hits give low values 0.95 | S. cerevisiae deletion strains, locus YNL067W, strain RPL9B, hits give low values 1.02 | S. cerevisiae deletion strains, locus YNL128W, strain TEP1, hits give low values 0.996 | S. cerevisiae deletion strains, locus YNL153C, strain GIM3, hits give low values 1.03 | S. cerevisiae deletion strains, locus YNL233W, strain BNI4, hits give low values 1.02 | S. cerevisiae deletion strains, locus YNL250W, strain rad50, hits give low values 0.978 | S. cerevisiae deletion strains, locus YNL271C, strain bni1, hits give low values 0.973 | S. cerevisiae deletion strains, locus YNL298W, strain CLA4, hits give low values 0.982 | S. cerevisiae deletion strains, locus YNL307C, strain MCK1, hits give low values 0.99 | S. cerevisiae deletion strains, locus YNL322C, strain KRE1, hits give low values 0.997 | S. cerevisiae deletion strains, locus YNR052C, strain pop2, hits give low values 0.959 | S. cerevisiae deletion strains, locus YOL006C, strain TOP1, hits give low values 1.02 | S. cerevisiae deletion strains, locus YOL012C, strain htz1 0.931 | S. cerevisiae deletion strains, locus YOL147C, strain pex11, hits give low values 0.983 | S. cerevisiae deletion strains, locus YOR061W, strain CKA2, hits give low values 0.998 | S. cerevisiae deletion strains, locus YOR069W, strain VPS5, hits give low values 0.991 | S. cerevisiae deletion strains, locus YOR136W, strain idh2, hits give low values 0.972 | S. cerevisiae deletion strains, locus YOR144C, strain elg1, hits give low values 0.977 | S. cerevisiae deletion strains, locus YOR184W, strain ser1, hits give low values 0.971 | S. cerevisiae deletion strains, locus YOR316C, strain cot1, hits give low values 0.981 | S. cerevisiae deletion strains, locus YPL055C, strain LGE1, hits give low values 1.03 | S. cerevisiae deletion strains, locus YPL241C, strain CIN2, hits give low values 1 | S. cerevisiae deletion strains, locus YPR119W, strain clb2, hits give low values 0.995 | S. cerevisiae deletion strains, locus YPR141C, strain kar3, hits give low values 0.976 | S. cerevisiae deletion strains, locus YPR163C, strain tif3, hits give low values 0.987 | S. cerevisiae deletion strains, locus YPR167C, strain met16, hits give low values 0.986 | S. cerevisiae deletion strains, strain wtn01, hits give low values 1.01 | S. cerevisiae strains, strain wild type, hits give low values 0.994
